Screens: PubChem, several laboratories
KLK7 zymogen act: proKLK7 (human) activation, primary screen; purified proKLK7, EDANS-DABCYL substrate fluorescence; 100% is mature enzyme control, 0% vehicle; activation, % at 7 µM; 370,000 tested, 0.9% active; AID 652039;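 active means activation above the mean of all tested compounds plus 3 SD, computed per campaign excluding outliers beyond control limits, cut at about 13% in these data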
Target sequence (P49862 whole entry, looked up): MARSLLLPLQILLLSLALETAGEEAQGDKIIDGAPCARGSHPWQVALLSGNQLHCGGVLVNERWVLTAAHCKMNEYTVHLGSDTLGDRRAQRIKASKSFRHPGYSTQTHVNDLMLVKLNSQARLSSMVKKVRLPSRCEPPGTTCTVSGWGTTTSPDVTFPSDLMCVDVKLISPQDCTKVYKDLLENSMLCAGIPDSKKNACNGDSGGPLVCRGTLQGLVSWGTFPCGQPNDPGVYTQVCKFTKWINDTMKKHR
ADAM17 inh: inhibits human ADAM17; P78536; recombinant ADAM17, EDANS/DABCYL FRET peptide cleavage; inhibition, % at 6.95 µM; 370,000 tested, 0.83% active;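 active means inhibition above the mean of compounds lying between control limits plus 3 SD, set per campaign, cut at about 8.5% in these data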;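 further: 0% = DMSO-only wells as the low control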
ADAM10 inh: inhibits human ADAM10; inhibition, % at 7 µM; O14672; recombinant ADAM10, EDANS/DABCYL FRET peptide cleavage, 3 h; AID 720582; 370,000 tested, 0.62% active;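 active means inhibition above a per-campaign cutoff equal to the mean of compounds falling between control-based bounds plus 3 SD, cut at about 20% in these data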;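 further: 0% = DMSO wells while the 100% control is not disclosed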
CendR NRP1 mod: alters CendR peptide binding to human NRP-1. FAM-RPARPAR peptide binding to NRP-1, fluorescence polarization. inhibition, % at 25 µM. 360,000 tested, 0.85% active. O14786;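 active means inhibition or corrected inhibition above about 18%, plus a signal ratio from 0.5 to 1.5, limit read from the data, passing the limit was not always enough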
HGIII-sPLA2 inh: Blocks human group III sPLA2 activity; QFRET BODIPY PC-A2 liposome hydrolysis, fluorescence; inhibition, % at 12.2 µM; 370,000 tested, 0.56% active; AID 743126;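 active means inhibition above mean plus 3 SD of compounds lying within the high and low control bounds, cut at about 19% in these data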;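 further: 0% = median of test compound wells and 100% = no enzyme DMSO wells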
ADAM10 confirm: human ADAM10 inhibition, confirmation | shares compounds with ADAM10 inh | ADAM10 QFRET peptide cleavage, EDANS fluorescence | inhibition, % at 6.95 µM | 2,100 tested, 1% active | AID 743208;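 active means inhibition above about 20% chosen separately for each screening run, limit read from the data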;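 further: 0% = DMSO wells and 100% = marimastat wells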
ADAM17 ctr: counter-screen for ADAM10 exosite inhibitors: inhibitors of human ADAM17; shares compounds with ADAM10 inh; ADAM17 QFRET peptide cleavage, EDANS fluorescence; inhibition, % at 6.95 µM; 2,100 tested, 0.5% active;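 active means mean triplicate inhibition above the solvent-only control wells' mean plus 3 SD, cut at about 12% in these data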;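 further: 0% = DMSO wells and 100% = marimastat wells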
* hit, by the source's call; / = no result shown. This is a sample that favours compounds with a hit; in the whole collection about 3.4% have one here.

SMILES | KLK7 zymogen act | ADAM17 inh | ADAM10 inh | CendR NRP1 mod | HGIII-sPLA2 inh | ADAM10 confirm | ADAM17 ctr
CC1(NC(=O)c2ccc(C#Cc3cccc(F)c3)cn2)COC1 | 1.0 | -27.9 | -100.4 | / | -4.1 | / | /
CC(C)C(=O)N[C@H]1[C@H](O)CCC[C@]12C(=O)N(Cc1ccccc1)c1ccccc12 | 0.0 | -5.3 | -1.2 | / | 0.6 | / | /
Cc1c(Cl)cnc(NC(=O)COC(=O)CNC(=O)c2ccccc2)c1Cl | -0.2 | -5.9 | -10.0 | -7.7 | 14.8 | / | /
Cc1ccc(OCC(O)Cn2c3ccccc3c3ccccc32)cc1 (stereo not given) | -0.3 | 7.3 | 20.6* | -1.5 | -26.6 | 17.5 | 7.0
O=C(CCc1ccccc1)N[C@H]1[C@H](OC(=O)c2cccnc2)CCC[C@@]12C(=O)N(Cc1ccccc1)c1ccccc12 | 0.3 | 5.3 | 10.8 | / | -9.5 | / | /
CCCC1CCC2(CC1)CCC2OC(=S)Nc1ccc(Cl)cc1 (stereo not given) | / | -1.5 | 3.5 | / | 0.2 | / | /
C=CCNC(=O)c1c(CSc2ccc(Cl)cc2)noc1C(=O)NCc1ccccc1 | 0.9 | 7.6 | 20.9* | 8.9 | -1.6 | 6.0 | 2.9
Nc1nc(Cl)cc(N2CCC(c3cc(-c4ccc(Cl)cc4)n[nH]3)CC2)n1 | 0.0 | 6.0 | 32.4* | -3.1 | -67.7 | 5.3 | 2.0
C/C(CC(=O)Nc1ccc([N+](=O)[O-])cc1)=N/NC(=O)C1CC12CCC2 (stereo not given) | -0.4 | 8.3 | 20.3* | 7.9 | -15.2 | 2.2 | -0.1
CC1=CC(c2ccc(Cl)cc2)n2nc(N3C(=O)CCC3=O)nc2N1 (stereo not given) | / | / | / | 1.6 | / | / | /
Cc1cccc(C2=NN(c3ccc(Br)cc3)[C@@H](C(=O)N3CCOC3=O)[C@@H]2C)c1 | -13.0 | -84.3 | -282.7 | -9.8 | -15.7 | / | /
CC1CCC2(CCC(=O)N2CCCOC(=O)Nc2cccc(C(F)(F)F)c2)CC1 (stereo not given) | 0.7 | -2.9 | -1.9 | / | 1.9 | / | /
N#C/C(=C\c1ccc2c(c1)OCO2)C(=O)NCc1ccco1 | 0.1 | 0.3 | -3.7 | 4.7 | -1.9 | / | /
C=CCCC(=O)N1CCC(C(=O)NC2CCCc3ccccc32)CC1 (stereo not given) | 0.1 | 2.2 | -1.7 | / | 7.0 | / | /
Cc1cc(N2CCN(C(=O)OC(C)(C)C)C[C@H]2C)ccc1N1CCN(Cc2ccccc2)[C@@H](C)C1 | 0.0 | -1.9 | -10.0 | / | 6.8 | / | /
Clc1cc(Cl)cc(CNC2CCC23CCC(c2ccccc2)CC3)c1 (stereo not given) | / | -1.1 | 0.3 | / | 5.2 | / | /
COc1ccccc1C(=O)/C=C/c1ccc(N2CCCCC2)c([N+](=O)[O-])c1 | -0.2 | 2.4 | -1.7 | 2.0 | -1.0 | / | /
O=C(Cc1ccccc1)N1CCC(Oc2cccnc2)CC1 | -0.5 | -2.9 | -3.4 | / | 2.5 | / | /
COc1ccc(C2C(C(=O)Nc3cccnc3)=C(C)Nc3nc(-c4cccs4)nn32)cc1OC (stereo not given) | -0.1 | -1.3 | 76.5* | -12.3 | 3.0 | 0.3 | 0.0
Cc1ccc(NS(=O)(=O)c2ccc(OCC(=O)Nc3cccc([N+](=O)[O-])c3)c(C)c2)cc1 | -0.1 | 3.3 | 22.7* | -9.0 | -66.5 | 7.4 | 2.8
CC(=O)c1cccc(N=C2NC(=O)CS2)c1 | 0.2 | -3.0 | -3.7 | 5.7 | 8.2 | / | /
Cc1ccc2c(c1)C(CS(=O)(=O)NCCc1ccccc1)NC2 (stereo not given) | 0.2 | -2.7 | -1.1 | / | -0.4 | / | /
CC(C)C(=O)OCC(=O)Nc1ccc(N=Nc2ccccc2)cc1 | -0.2 | 7.0 | 24.6* | 15.0 | -7.2 | -0.2 | 1.0
O=C(N/N=C\c1ccc(Cl)cc1Cl)c1sccc1-n1cccc1 | 0.4 | 2.5 | 19.9* | -0.1 | -15.8 | 7.5 | 1.5
CCOc1ccc(NC(=O)CN(C)C(=O)CSCc2cccc(C)c2)cc1OCC | 0.1 | -0.3 | 30.2* | -5.5 | -1.9 | 6.2 | 1.1
SMILES | KLK7 zymogen act | ADAM17 inh | ADAM10 inh | CendR NRP1 mod | HGIII-sPLA2 inh | ADAM10 confirm | ADAM17 ctr
O=C1c2cccn2CC2Cc3ccccc3N12 (stereo not given) | / | -1.9 | -7.1 | / | -0.8 | / | /
C=CCC[C@@H](Cc1ccc(F)cc1)C(=O)OC[C@H]1CCCN1C(=O)[C@@H](CC=C)CC(=O)N[C@H](CO)Cc1ccccc1 | 0.0 | 4.4 | 20.8* | 4.1 | -54.4 | 0.6 | 0.7
Cc1ccc(Cl)cc1N1CCN(C(=O)c2ccc(CS(=O)Cc3ccc(Cl)cc3)o2)CC1 (stereo not given) | 0.0 | 3.3 | 23.1* | 3.0 | -15.1 | 3.1 | 1.8
CCc1ccc([C@H]2[C@@H]3C(=O)C[C@@H]4C(=O)N(C5CCCCC5)C(=O)[C@@H]4[C@@H]3CN2S(=O)(=O)c2ccc(C)cc2)cc1 | -0.3 | 8.1 | 20.1* | -9.5 | -35.1 | 4.5 | 1.4
COc1cc(OC)c(C2CC(=O)N3CN(c4ccccc4)CSC3=C2C#N)cc1OC (stereo not given) | -0.6 | -0.5 | 24.4* | -11.8 | -6.2 | 2.1 | 0.7
Cc1ccc(NC(=O)CN(C)C(=O)c2ccc(NS(=O)(=O)c3cccc([N+](=O)[O-])c3)cc2)cc1 | -0.3 | 1.8 | -1.6 | 2.8 | -27.6 | / | /
O=S(=O)(NCCc1ccccc1)c1ccc(F)cc1Br | -0.5 | 0.8 | 4.7 | 6.9 | -14.3 | / | /
O=C(CSc1nnc(-c2ccccn2)n1-c1ccccc1)c1ccc(Cl)c(Cl)c1 | 0.0 | -0.7 | -2.2 | / | -36.9 | / | /
Cc1cc(NC(=O)C(C)SCC(=O)Nc2nnc(CC(C)C)s2)no1 (stereo not given) | 0.3 | 1.2 | 82.2* | 15.5 | -3.6 | 0.5 | 0.3
COC(=O)CN1C(=S)N(c2ccc(Cl)cc2)C(=O)C1CC(=O)Nc1ccc(F)cc1 (stereo not given) | -0.1 | 5.5 | 33.6* | -10.9 | -35.5 | 0.5 | -0.1
CCCN(CCC)C(=S)NC(=O)c1ccc(-c2ccccc2)cc1 | 0.0 | 5.3 | 24.5* | -12.1 | 9.5 | 3.4 | 0.9
CCC(=O)NC(c1cc(Cl)c2cccnc2c1O)C1CC1 (stereo not given) | 0.4 | 1.8 | 2.3 | -0.9 | 9.9 | / | /
CCOc1cc(C)c(-c2onc(C(F)(F)F)c2-c2csc(C)n2)c(O)c1 | 0.3 | 5.8 | 21.5* | 9.8 | -23.9 | 2.7 | 0.6
COC(=O)CN1C(=S)N(c2ccc(Cl)cc2)C(=O)C1CC(=O)Nc1ccc(Cl)cc1 (stereo not given) | 0.0 | 7.5 | 21.8* | 5.0 | -7.2 | 3.6 | 0.5
CC(C)C(=O)N(c1ccc2oc(=O)sc2c1)S(=O)(=O)c1cccs1 | -0.6 | 2.7 | 22.4* | 8.2 | -23.1 | 5.0 | 0.2
COc1ccc(/C=N\NC(=O)c2ccccc2F)cc1COc1ccc(F)cc1F | -1.9 | 4.5 | 12.6 | 5.5 | -12.4 | / | /
